Experimental data taken from the antibiotic and cytotoxicity screens of Wong et al. (2023).
The whole screen tested about 39,000 compounds, of which about 3,300 (8.5%) were called active. Only a selection was taken, and actives are over-represented in it overall.

system: HepG2; test: cytotoxicity call (relative viability < 0.9); settings: 10 µM

SMILES	cytotoxicity call
CC(C)[N+](C)(CCC(C(N)=O)(c1ccccc1)c1ccccc1)C(C)C.[I-]	inactive
[N-]=[N+]=Nc1ccccc1C[C@@]1(C(=O)NCCN2CCOCC2)N=C(c2ccc(OCCCO)cc2)O[C@@H]1c1ccccc1N=[N+]=[N-]	inactive
CCC1(O)CC(O)c2c(cc3c(c2O)C(=O)c2c(O)ccc(O)c2C3=O)C1C(=O)OC (centres undefined)	inactive
NCCc1ccncc1	inactive
CC[C@@H]1/C=C/C=C/C[C@H](C)[C@@H](O)[C@](C)(O)C(=O)[C@H](C)[C@@H](O)[C@H](C)C(=O)[C@H](C)[C@@H](O)[C@H](C)/C=C/C(=O)O[C@H]2[C@@H](C)[C@@H](CC1)O[C@@]1(CC[C@@H](C)[C@@H](C[C@H](C)O)O1)[C@@H]2C	inactive
CN1C2CCC1CC(OC(=O)C(CO)c1ccccc1)C2.O=S(=O)(O)O (centres undefined)	inactive
CNC(=O)Oc1ccc2c(c1)[C@]1(C)CCN(C)[C@@H]1N2C.CNC(=O)Oc1ccc2c(c1)[C@]1(C)CCN(C)[C@@H]1N2C.O=S(=O)(O)O	inactive
[N-]=[N+]=Nc1ccc2[nH]ccc2c1	inactive
C[C@H](CO)N1C[C@H](C)[C@@H](CN(C)C(=O)Oc2ccccc2)OCc2ccccc2-c2c(n(C)c3ccccc23)C1=O	inactive
CN1CCN(CC2CC2)C(=O)C12CCNCC2	inactive
Cc1cc[n+](C)cc1	inactive
CN1C[C@@H]2CNC[C@@H]2C1=O	inactive
CC(C)(C)[C@H]1CC[C@@]2(CC1)C[C@@H](C[Si](C)(C)C)OO2	inactive
CCC(C(=O)[O-])C1CCC(C)C(C(C)C(O)C(C)C(=O)C(CC)C2OC3(C=CC(O)C4(CCC(C)(C5CCC(O)(CC)C(C)O5)O4)O3)C(C)CC2C)O1.[Na+] (centres undefined)	active
O.O=c1ccc2cc(OC3OC(CO)C(O)C(O)C3O)c(O)cc2o1 (centres undefined)	inactive
Cl.NCC(CC(=O)O)c1ccc(Cl)cc1 (racemic)	inactive
O=C(O)c1ccc(=O)[nH]c1	inactive
CCC(C)C(=O)OC1CC2(C)C(c3ccoc3)OC(=O)CC23OC2(C)OC34C(OC(C)=O)C3(O)C(OC(=O)C5(C)OC5C)C5(C)CC3(O)C(C)(C5CC(=O)OC)C14O2 (centres undefined)	inactive
COP(=S)(OC)Oc1ccc([N+](=O)[O-])cc1	inactive
CN(C)C(=O)Oc1cccc([N+](C)(C)C)c1.[Br-]	inactive

SMILES	cytotoxicity call
C1CN2CN3CCN(CN1C3)C2	inactive
COc1ccc(OC(=O)N(C)C[C@H]2OCc3ccccc3-c3c(n(C)c4ccccc34)C(=O)N([C@H](C)CO)C[C@@H]2C)cc1	inactive
C[C@H]1CN([C@@H](C)CO)C(=O)CCCn2cc(nn2)CO[C@@H]1CN(C)C(=O)Oc1ccc2ccccc2c1	inactive
C[C@H]1O[C@H](n2cnc3c(N)ncnc32)C[C@H]1O	inactive
CNCC(=O)c1ccc(O)cc1	inactive
C=C[C@H]1[C@H](O[C@@H]2O[C@H](CO)[C@@H](O)[C@H](O)[C@H]2O)OC=C2C(=O)OCC[C@H]21	inactive
NCCc1c[nH]c2ccc(OCC(=O)O)cc12	inactive
CC[C@@]1(O)C[C@H](O[C@H]2C[C@H](N(C)C)[C@H](O)[C@H](C)O2)c2c(cc3c(c2O)C(=O)c2c(O)ccc(O)c2C3=O)[C@H]1C(=O)OC	active
Oc1ccccc1-c1ccccc1	inactive
Nc1nc(N)nc(NC2CC2)n1	inactive
O=c1[n-]c(=O)n(Cl)c(=O)n1Cl.[Na+]	inactive
COc1ccc(OC)c(C(O)C(C)N)c1.Cl (centres undefined)	active
CN(C)C(=O)Oc1cccc([N+](C)(C)C)c1.COS(=O)(=O)[O-]	inactive
CC12CCC3C(CCC4CC(O)CCC43C)C1CCC2=O (centres undefined)	inactive
C=CCC1(O)CCC2C3CCC4=CCCCC4C3CCC21C (centres undefined)	inactive
O=C1CC[C@@H]2NCC[C@H]2N1	inactive
OC[C@H]1O[C@@H](Oc2c[nH]c3ccc(Br)c(Cl)c23)[C@H](O)[C@@H](O)[C@H]1O	inactive
NC(=N[N+](=O)[O-])NCCC[C@H](N)C(=O)O	inactive
O.O.O.O=C([O-])C1[O][Sb]2[O]C(=O)C([O]2)C(C(=O)[O-])[O][Sb]2[O]C(=O)C1[O]2.[K+].[K+] (centres undefined)	active
CS(=O)(=O)C1C[C@H]2CC[C@@H](C1)N2 (some centres undefined)	inactive

SMILES	cytotoxicity call
O=C(O)CCl	inactive
CN1C[C@@H]2C[C@H](C(=O)Nc3cccnc3)[C@@H](C1)O2	inactive
O=C1[O][SbH]23[O]C(=O)[C@H]([O]2)[C@H]2[O][SbH]4([O]C(=O)[C@H]([O]4)[C@H]1[O]3)[O]C2=O	active
CC(=O)[O][PbH2][O]C(C)=O	inactive
Cl.NCC(O)c1ccc(O)cc1 (centres undefined)	inactive
CC12CCC3c4ccc(OC(=O)N(CCCl)CCCl)cc4CCC3C1CCC2O (centres undefined)	active
COc1cccc2c1C(=O)c1c(O)c3c(c(O)c1C2=O)C[C@@](O)(C(=O)CO)C[C@@H]3O[C@H]1C[C@H](N2CCO[C@H](OC)C2)[C@H](O)[C@H](C)O1	active
CN(C)C(=O)N[C@H]1CN[C@H]2CCCO[C@H]21	inactive
CCN1CCN(c2nc(=O)cc(C)[nH]2)CC1	inactive
CNC1C(O)C(OC2C(N)CC(N)C(OC3OC(C(C)O)C(O)C(O)C3N)C2O)OCC1(C)O (centres undefined)	inactive
CN(C)C(=O)Oc1ccc[n+](C)c1.[Br-]	active
C=C(C)C1Cc2c(ccc3c2OC2COc4cc(OC)c(OC)cc4C2C3=O)O1 (centres undefined)	active
C[C@@]1(C(=O)O)[C@H]2CC[C@@H](O2)[C@@]1(C)C(=O)O	active
CCNC1(c2cccs2)CCCCC1=O.Cl (centres undefined)	inactive
CN1C[C@H]2CN[C@H]2C1	inactive
CCn1nnnc1N	inactive
Cc1ccc2nc(CCN)[nH]c2c1	inactive
CC12C(=O)OC(=O)C1(C)C1CCC2O1 (centres undefined)	active
N#Cc1nn(-c2c(Cl)cc(C(F)(F)F)cc2Cl)c(N)c1S(=O)C(F)(F)F (centres undefined)	active
